# Inconclusive results are not listed. A call without a number means that no potency is given here. Active and inactive are the calls of the source. Unless noted, calls follow the shape of the dose curve; as a rule, active = well fitted curve in the direction sought with a large enough effect; inconclusive = small, poorly fitted or top-dose-only effect, or another doubt; inactive = no such curve, though single readings can be large; an effect the other way counts as inactive or inconclusive.
# Assays:
# [1] = target: 3',5'-cyclic-AMP phosphodiesterase 4B (Homo sapiens) (UniProt Q07343); assay: qHTS Assay for Inhibitors of PDE-IV (AID 607; active = well fitted activation curve with a large enough effect in the main read-out, with a control signal flat, not every such curve was filed as active)
# How it was run: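 HEK293 ACTOne cells with CNG channel (1000/well), endogenous PDE4; membrane potential dye, compounds up to 22.9 uM final. Fluorescence Ex 535/Em 590; RO 20-1724 (100 uM final) as reference.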
# 3D7 = assay: qHTS profiling for inhibitors of Plasmodium falciparum proliferation (AID 504749); also: nearly all actives have a fitted effect of over 60% in size; also: potency is read from the fitted curve at half-maximal effect; conditions: P. falciparum in erythrocytes, SYBR Green DNA, 72 h; series mostly up to 12.8 µM
# How it was run: (§1)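 In a 72 h erythrocytic culture (37 C, humidified, 5% CO2) at 2.5% hematocrit and 0.3% starting parasitemia, compounds were tested; SYBR Green I in detergent lysis buffer stained parasite DNA overnight.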
# AS120 = assay: as above; conditions: P. falciparum in erythrocytes, SYBR Green DNA, 72 h; series mostly up to 12.8 µM
# How it was run: as §1
# CP217 = assay: as above; conditions: P. falciparum in erythrocytes, SYBR Green DNA, 72 h; series mostly up to 12.8 µM
# How it was run: as §1
# CP237 = assay: as above; conditions: P. falciparum in erythrocytes, SYBR Green DNA, 72 h; series mostly up to 12.8 µM
# How it was run: as §1
# CP250 = assay: as above; conditions: P. falciparum in erythrocytes, SYBR Green DNA, 72 h; series mostly up to 12.8 µM
# How it was run: as §1
# CP252 = assay: as above; conditions: P. falciparum in erythrocytes, SYBR Green DNA, 72 h; series mostly up to 12.8 µM
# How it was run: as §1
# CP266 = assay: as above; conditions: P. falciparum in erythrocytes, SYBR Green DNA, 72 h; series mostly up to 12.8 µM
# How it was run: as §1
# CP269 = assay: as above; conditions: P. falciparum in erythrocytes, SYBR Green DNA, 72 h; series mostly up to 12.8 µM
# How it was run: as §1
# CP305 = assay: as above; conditions: P. falciparum in erythrocytes, SYBR Green DNA, 72 h; series mostly up to 12.8 µM
# How it was run: as §1
# CP325 = assay: as above; conditions: P. falciparum in erythrocytes, SYBR Green DNA, 72 h; series mostly up to 12.8 µM
# How it was run: as §1
# CP329 = assay: as above; conditions: P. falciparum in erythrocytes, SYBR Green DNA, 72 h; series mostly up to 12.8 µM
# How it was run: as §1
# DIV30 = assay: as above; conditions: P. falciparum in erythrocytes, SYBR Green DNA, 72 h; series mostly up to 12.8 µM
# How it was run: as §1
# Dd2 = assay: as above; conditions: P. falciparum in erythrocytes, SYBR Green DNA, 72 h; series mostly up to 12.8 µM
# How it was run: as §1
# HB3 = assay: as above; conditions: P. falciparum in erythrocytes, SYBR Green DNA, 72 h; series mostly up to 12.8 µM
# How it was run: as §1
# JCK = assay: as above; conditions: P. falciparum in erythrocytes, SYBR Green DNA, 72 h; series mostly up to 12.8 µM
# How it was run: as §1
# N140 = assay: as above; conditions: P. falciparum in erythrocytes, SYBR Green DNA, 72 h; series mostly up to 12.8 µM
# How it was run: as §1
# SC27B = assay: as above; conditions: P. falciparum in erythrocytes, SYBR Green DNA, 72 h; series mostly up to 12.8 µM
# How it was run: as §1
# TAB113 = assay: as above; conditions: P. falciparum in erythrocytes, SYBR Green DNA, 72 h; series mostly up to 12.8 µM
# How it was run: as §1
# [2] = S16 Schwann cell viability assay (CellTiter-Glo assay) (AID 624031);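 also: native untransfected S16 rat Schwann cells; cellular ATP luminescence as a viability measure; nearly all actives have a fitted effect of over 70% in size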
# How it was run: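 Rat S16 Schwann cells without reporter constructs received compound or DMSO for 24 h at 37 °C under 5% CO2. Cellular ATP was then quantified by CellTiter-Glo luminescence, with vehicle wells defined as 0% activity and cell-free wells as reference.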
# Chain of 3',5'-cyclic-AMP phosphodiesterase 4B (Homo sapiens) (Q07343 whole entry, looked up): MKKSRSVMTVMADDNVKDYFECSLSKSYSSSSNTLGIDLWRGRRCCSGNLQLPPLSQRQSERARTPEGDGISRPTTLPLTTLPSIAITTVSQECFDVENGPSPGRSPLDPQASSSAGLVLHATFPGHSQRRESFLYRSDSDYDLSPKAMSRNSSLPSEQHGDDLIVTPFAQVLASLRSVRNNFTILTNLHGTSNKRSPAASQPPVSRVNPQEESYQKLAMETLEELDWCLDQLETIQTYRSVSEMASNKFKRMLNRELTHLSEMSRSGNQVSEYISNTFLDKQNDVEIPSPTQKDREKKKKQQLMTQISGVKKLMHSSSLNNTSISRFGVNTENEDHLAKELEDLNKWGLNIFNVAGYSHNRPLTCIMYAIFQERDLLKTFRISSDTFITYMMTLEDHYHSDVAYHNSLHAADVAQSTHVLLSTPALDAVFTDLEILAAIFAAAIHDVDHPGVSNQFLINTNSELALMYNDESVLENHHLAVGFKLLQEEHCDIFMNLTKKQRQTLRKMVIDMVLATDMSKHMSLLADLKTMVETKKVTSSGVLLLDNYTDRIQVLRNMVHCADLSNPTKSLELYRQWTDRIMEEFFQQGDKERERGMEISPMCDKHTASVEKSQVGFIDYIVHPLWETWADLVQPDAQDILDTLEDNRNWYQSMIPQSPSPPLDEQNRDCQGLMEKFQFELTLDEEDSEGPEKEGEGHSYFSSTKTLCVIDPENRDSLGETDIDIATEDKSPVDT
smiles,measurement,setting,value
c1ccc2c(c1)CCCc1cc(NCCN3CCOCC3)nnc1-2,outcome,[1],inactive
CN(C/C=C\c1ccccc1)Cc1cccc2ccccc12,Potency,3D7,inactive
same,Potency,AS120,inactive
same,Potency,CP217,inactive
same,Potency,CP237,inactive
same,Potency,CP250,inactive
same,Potency,CP252,inactive
same,Potency,CP266,inactive
same,Potency,CP269,inactive
same,Potency,CP305,inactive
same,Potency,CP325,inactive
same,Potency,CP329,inactive
same,Potency,DIV30,inactive
same,Potency,Dd2,inactive
same,Potency,HB3,inactive
same,Potency,JCK,inactive
same,Potency,N140,inactive
same,Potency,SC27B,inactive
same,Potency,TAB113,inactive
O=C(O)[C@@H]1[C@@H]2C[C@H]3c4[nH]c5ccccc5c4CCN3C[C@@H]2CC[C@@H]1O,outcome,[1],inactive
same,outcome,[2],inactive
same,Potency,3D7,inactive
same,Potency,CP250,inactive
same,Potency,CP305,inactive
same,Potency,Dd2,inactive
same,Potency,HB3,inactive
same,Potency,JCK,inactive
same,Potency,N140,inactive
same,Potency,SC27B,inactive
CN1CCC[C@@H](CC2c3ccccc3Sc3ccccc32)C1,outcome,[1],inactive
same,Potency,CP217,inactive
same,Potency,CP250,inactive
same,Potency,CP252,inactive
same,Potency,CP266,inactive
same,Potency,CP269,inactive
same,Potency,CP325,inactive
same,Potency,CP329,inactive
same,Potency,HB3,inactive
same,Potency,SC27B,inactive
same,Potency,TAB113,inactive
COc1ccc(-c2cc(=O)c3c(O)cc(O)cc3o2)cc1,outcome,[1],inactive
CO[C@@H]1CC[C@@]2(C)[C@@H](CC[C@@]3(C)[C@H]2CC=C2[C@H]4CC(C)(C)[C@H](O)[C@@H](OC(C)=O)[C@]4(CO)[C@H](O)C[C@]23C)[C@@]1(C)CO (tested in a mixture with another compound),outcome,[1],inactive
CC1(C)S[C@@H]2[C@H](NC(=O)[C@@H](N)c3ccc(O)cc3)C(=O)N2[C@H]1C(=O)O,outcome,[1],inactive
COc1ccccc1OC[C@H](O)CO,outcome,[1],inactive
same,outcome,[2],inactive
same,Potency,3D7,inactive
same,Potency,AS120,inactive
same,Potency,CP217,inactive
same,Potency,CP237,inactive
same,Potency,CP250,inactive
same,Potency,CP252,inactive
same,Potency,CP266,inactive
same,Potency,CP269,inactive
same,Potency,CP305,inactive
same,Potency,CP325,inactive
same,Potency,CP329,inactive
same,Potency,DIV30,inactive
same,Potency,Dd2,inactive
same,Potency,HB3,inactive
same,Potency,JCK,inactive
same,Potency,N140,inactive
same,Potency,SC27B,inactive
same,Potency,TAB113,inactive
NC[C@@H]1O[C@H](O[C@H]2[C@H](O)[C@@H](O[C@H]3[C@H](O)[C@H](N)C[C@H](N)[C@H]3O[C@@H]3O[C@H](CO)[C@@H](O)[C@H](O)[C@@H]3N)O[C@H]2CO)[C@@H](N)[C@H](O)[C@@H]1O,outcome,[1],inactive
CCN(CC)CCOC(=O)[C@@H](Cc1cccc2ccccc12)C[C@@H]1CCCO1,outcome,[1],inactive
same,outcome,[2],inactive
same,Potency,3D7,inactive
same,Potency,AS120,inactive
same,Potency,CP217,inactive
same,Potency,CP237,inactive
same,Potency,CP250,inactive
same,Potency,CP252,inactive
same,Potency,CP266,inactive
same,Potency,CP269,inactive
same,Potency,CP305,inactive
same,Potency,CP325,inactive
same,Potency,CP329,inactive
same,Potency,DIV30,inactive
same,Potency,HB3,inactive
same,Potency,JCK,inactive
same,Potency,N140,inactive
same,Potency,SC27B,inactive
same,Potency,TAB113,inactive
COC(=O)[C@@H]1[C@@H]2C[C@H]3c4[nH]c5cc(OC)ccc5c4CCN3C[C@@H]2C[C@H](OC(=O)/C=C\c2cc(OC)c(OC)c(OC)c2)[C@H]1OC,outcome,[1],inactive
same,outcome,[2],inactive
same,Potency,AS120,3.55 µM (active)
same,Potency,CP217,3.55 µM (active)
same,Potency,CP266,inactive
same,Potency,CP329,inactive
same,Potency,DIV30,5.1 µM (active)
same,Potency,N140,3.55 µM (active)
C[C@@H]1C[C@H](OC(=O)c2ccccc2O)CC(C)(C)C1,outcome,[1],inactive
CC1(C)S[C@@H]2[C@H](NC(=O)COc3ccccc3)C(=O)N2[C@H]1C(=O)O (tested in a mixture with another compound),outcome,[1],inactive
CC[C@H](C(=O)[C@H](C)[C@H](O)[C@H](C)CCc1ccc(C)c(O)c1C(=O)O)[C@H]1O[C@](CC)([C@@H]2CC[C@@](O)(CC)[C@H](C)O2)C[C@H]1C,outcome,[1],inactive
CO[C@@H]1C[C@H](O[C@H]2[C@@H](C)[C@H](O[C@@H]3O[C@@H](C)C[C@@H](N(C)C)[C@@H]3OC(C)=O)[C@H](C)C[C@]3(CO3)C(=O)[C@H](C)[C@H](OC(C)=O)[C@H](C)[C@H](C)OC(=O)[C@@H]2C)O[C@H](C)[C@@H]1OC(C)=O,outcome,[1],inactive
same,outcome,[2],inactive
same,Potency,3D7,inactive
same,Potency,AS120,inactive
same,Potency,CP217,inactive
same,Potency,CP237,inactive
same,Potency,CP250,inactive
same,Potency,CP252,inactive
same,Potency,CP266,inactive
same,Potency,CP269,inactive
same,Potency,CP305,inactive
same,Potency,CP325,inactive
same,Potency,DIV30,inactive
same,Potency,Dd2,inactive
same,Potency,HB3,inactive
same,Potency,JCK,inactive
same,Potency,N140,inactive
same,Potency,SC27B,inactive
same,Potency,TAB113,inactive
C[C@@]12C=CC(=O)C=C1CC[C@H]1[C@H]3CC[C@](O)(C(=O)CO)[C@]3(C)CC(=O)[C@@H]12,outcome,[1],inactive
CC[N+]1(C)[C@@H]2CC[C@H]1CC(OC(=O)[C@H]1CC[C@@](C(=O)OC3C[C@H]4CC[C@@H](C3)[N+]4(C)CC)(c3ccccc3)c3ccccc31)C2 (stereo partly drawn),outcome,[1],inactive
CCCCC[C@H](O)/C=C\[C@H]1[C@H](C/C=C\CCCC(=O)O)[C@@H](O)C[C@H]1O (tested in a mixture with another compound),outcome,[1],inactive
same,outcome,[2],inactive
same,Potency,3D7,inactive
same,Potency,AS120,inactive
same,Potency,CP217,inactive
same,Potency,CP237,inactive
same,Potency,CP250,inactive
same,Potency,CP252,inactive
same,Potency,CP266,inactive
same,Potency,CP269,inactive
same,Potency,CP305,inactive
same,Potency,CP325,inactive
same,Potency,CP329,inactive
same,Potency,DIV30,inactive
same,Potency,Dd2,inactive
same,Potency,HB3,inactive
same,Potency,JCK,inactive
same,Potency,N140,inactive
same,Potency,SC27B,inactive
same,Potency,TAB113,inactive
Nc1ncn([C@H]2O[C@@H](CO)[C@@H](O)[C@@H]2O)c(=O)n1,outcome,[1],inactive
CC(C)(C)NC(=O)[C@@H]1C[C@H]2CCCC[C@@H]2CN1C[C@H](O)[C@H](Cc1ccccc1)NC(=O)[C@@H](CC(N)=O)NC(=O)c1ccc2ccccc2n1,outcome,[1],inactive
Cc1cc2ccc(=O)oc2cc1OC[C@@H](O)C(C)(C)O,outcome,[1],inactive

# From PubChem BioAssay (NCATS)
